{"source": "PubChem BioAssay (EPA / NIEHS)", "note": "Results filed as inconclusive are left out. More than one record can exist for a structure, and the calls need not agree. Activity calls are given as the source filed them. Rule for the calls: active = hit-call score of the fitted dose curve at least 0.9, where 1 is the maximum; inconclusive = response in the unintended direction; inactive = score below 0.9."}
{"molecular_target": "rat Thyrotropin Releasing Hormone Receptor (TRH), Trhr (gene 25570) (UniProt Q01717)", "sequence (Q01717 whole entry, looked up)": "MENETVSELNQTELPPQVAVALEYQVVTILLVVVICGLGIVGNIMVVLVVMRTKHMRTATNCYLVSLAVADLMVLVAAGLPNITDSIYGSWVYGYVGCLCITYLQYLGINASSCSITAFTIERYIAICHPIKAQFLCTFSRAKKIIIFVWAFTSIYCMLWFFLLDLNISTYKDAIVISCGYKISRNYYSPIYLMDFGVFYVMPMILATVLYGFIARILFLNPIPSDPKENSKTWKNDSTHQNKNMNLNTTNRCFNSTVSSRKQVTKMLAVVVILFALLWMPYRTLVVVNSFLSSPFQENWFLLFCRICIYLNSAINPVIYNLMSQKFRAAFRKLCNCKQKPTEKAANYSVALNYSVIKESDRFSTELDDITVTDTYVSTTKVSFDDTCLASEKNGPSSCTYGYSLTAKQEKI", "assay": "NVS_GPCR_rTRH: NovaScreen (NVS) G Protein-Coupled Receptor Assay for rat Thyrotropin Releasing Hormone Receptor (TRH) (AID 2283329);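 note: hit means lower bound tracer signal versus DMSO baseline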", "method_in_brief": "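Competitive radioligand binding on rat forebrain membrane preparations, with filtration and scintillation readout after 4 h. Primary testing in duplicate at 25 uM; actives confirmed in concentration-response. DMSO defined baseline.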"}
{"smiles": "CCO[Si](C)(OCC)OCC", "outcome": "inactive"}
{"smiles": "Cc1ccc(C(C)c2ccc(C)c(C)c2)cc1C", "outcome": "inactive"}
{"smiles": "CO[Si](OC)(OC)c1ccccc1", "outcome": "inactive"}
{"smiles": "CC(C)(C)c1ccc(N)cc1", "outcome": "inactive"}
{"smiles": "CC=C1CC2C=CC1C2", "note": "(stereo not given)", "outcome": "inactive"}
{"smiles": "c1c[nH]cn1", "outcome": "inactive"}
{"smiles": "CCCCC/C=C\\CCC=O", "outcome": "inactive"}
{"smiles": "CCOC(=O)Cc1cccc2ccccc12", "outcome": "inactive"}
{"smiles": "C=C1C2CCC(C2)C1(C)C", "note": "(stereo not given)", "outcome": "inactive"}
{"molecular_target": "rat Peripheral-type Benzodiazepine Receptor (PBR), Tspo (gene 24230) (UniProt P16257)", "sequence (P16257 whole entry, looked up)": "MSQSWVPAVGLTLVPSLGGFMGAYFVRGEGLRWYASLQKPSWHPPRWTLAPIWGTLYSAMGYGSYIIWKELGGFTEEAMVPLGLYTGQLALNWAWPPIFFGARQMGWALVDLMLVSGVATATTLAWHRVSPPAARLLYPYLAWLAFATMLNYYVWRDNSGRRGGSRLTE", "assay": "NVS_MP_rPBR: NovaScreen (NVS) Membrane Protein Assay for rat Peripheral-type Benzodiazepine Receptor (PBR) (AID 2283335)", "method_in_brief": "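Rat kidney membranes; radioligand binding with displacement, filter-based scintillation counting, 1 h incubation. Primary screen in duplicate at 25 uM, actives followed in concentration series; loss of binding vs DMSO.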"}
{"smiles": "O=c1cc(-c2ccccc2)oc2ccccc12", "AC50": "3.68 µM (active)"}
{"smiles": "CC(C)c1ccc2c(C(C)C)cc(C(C)C)c(S(=O)(=O)O)c2c1", "outcome": "inactive"}
{"smiles": "O=S(=O)(O)c1ccccc1C=Cc1ccc(-c2ccc(C=Cc3ccccc3S(=O)(=O)O)cc2)cc1", "AC50": "2.43 µM (active)"}
{"smiles": "Cc1ccc(N/N=c2\\c(=O)cc/c(=N/Nc3ccc(S(=O)(=O)O)cc3)c2=O)c(C)c1", "AC50": "5.26 µM (active)"}
{"molecular_target": "bovine Estrogen Receptor (ER), ESR1 (gene 407238) (UniProt P49884)", "sequence (P49884 whole entry, looked up)": "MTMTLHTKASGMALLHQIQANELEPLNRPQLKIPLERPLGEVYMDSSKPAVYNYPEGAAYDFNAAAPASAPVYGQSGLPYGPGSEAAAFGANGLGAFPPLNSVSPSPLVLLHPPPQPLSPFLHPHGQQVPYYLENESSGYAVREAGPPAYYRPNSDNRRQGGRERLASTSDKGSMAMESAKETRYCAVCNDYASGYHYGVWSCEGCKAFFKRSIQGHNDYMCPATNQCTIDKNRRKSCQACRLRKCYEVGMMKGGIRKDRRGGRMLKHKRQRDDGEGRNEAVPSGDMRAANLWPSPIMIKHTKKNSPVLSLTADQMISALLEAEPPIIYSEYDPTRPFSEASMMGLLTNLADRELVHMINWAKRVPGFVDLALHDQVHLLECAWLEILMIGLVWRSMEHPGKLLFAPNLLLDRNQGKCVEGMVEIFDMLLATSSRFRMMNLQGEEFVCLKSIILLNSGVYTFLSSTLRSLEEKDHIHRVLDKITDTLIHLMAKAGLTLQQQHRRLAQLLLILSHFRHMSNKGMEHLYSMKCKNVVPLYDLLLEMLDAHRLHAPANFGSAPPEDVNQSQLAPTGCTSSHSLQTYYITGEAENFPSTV", "assay": "NVS_NR_bER: NovaScreen (NVS) Nuclear Receptor Binding Assay for bovine Estrogen Receptor (ER) (AID 2283345);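 note: actives lower the bound radioligand count which means they displace the ER ligand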", "method_in_brief": "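Displacement of a radioligand from estrogen receptor in bovine uterine membrane preparations; scintillation signal taken at 18 hours, DMSO as baseline. Single-concentration duplicates (25 uM) preceded concentration-response follow-up of actives.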"}
{"smiles": "COc1ccc(C(Cl)=C(c2ccc(OC)cc2)c2ccc(OC)cc2)cc1", "outcome": "inactive"}
{"smiles": "CCC(=O)Oc1ccc(/C(CC)=C(\\CC)c2ccc(OC(=O)CC)cc2)cc1", "AC50": "0.00521 µM (active)"}
{"smiles": "CCOC(=O)N1CCC(=C2c3ccc(Cl)cc3CCc3cccnc32)CC1", "outcome": "inactive"}
{"smiles": "O=S1(=O)OC(c2ccc(O)cc2)(c2ccc(O)cc2)c2ccccc21", "outcome": "inactive"}
{"smiles": "Nc1ccc(Oc2ccc(N)c(N)c2)cc1", "outcome": "inactive"}
{"smiles": "O=C1CCCCCN1SSN1CCCCCC1=O", "outcome": "inactive"}
{"smiles": "Cc1cccc(N)n1", "outcome": "inactive"}
{"smiles": "OC1CCCC1", "outcome": "inactive"}
{"smiles": "O=C(c1ccc(O)cc1)c1ccc(O)cc1O", "AC50": "2.12 µM (active)"}
{"smiles": "CCCCCCCCCCCCCOP(=O)(O)O", "outcome": "inactive"}
{"smiles": "[Cl][Bi]([Cl])([c]1ccccc1)([c]1ccccc1)[c]1ccccc1", "outcome": "inactive"}
{"smiles": "CCC(C)OC(=O)c1ccc(O)cc1", "note": "(stereo not given)", "AC50": "9.45 µM (active)"}
{"smiles": "O=C1Nc2ccccc2C1(c1ccc(O)cc1)c1ccc(O)cc1", "outcome": "inactive"}
{"smiles": "CC(=O)[C@H]1[C@H](C#N)C[C@H]2[C@@H]3CC=C4C[C@@H](O)CC[C@]4(C)[C@H]3CC[C@@]21C", "outcome": "inactive"}
{"smiles": "Cc1cc(O)c(Cl)c(C)c1Cl", "outcome": "inactive"}
{"smiles": "CC1=Nc2ccc3ccccc3c2C1(C)C", "outcome": "inactive"}
{"smiles": "O=c1cc(-c2ccccc2)oc2ccccc12", "outcome": "inactive"}
{"smiles": "[Cl][In]([Cl])[Cl]", "outcome": "inactive"}
{"smiles": "COc1ccc(-c2coc3cc(O)ccc3c2=O)cc1", "outcome": "inactive"}
{"smiles": "CN(C)c1ccc(N=Nc2ccccc2C(=O)O)cc1", "outcome": "inactive"}
{"smiles": "CC(=O)c1ccc2c(c1)CCCC2", "AC50": "5.86 µM (active)"}
{"smiles": "OC1CCCCCCCCCCC1", "outcome": "inactive"}
{"smiles": "C=CC(=O)OCCOC(=O)C=C", "outcome": "inactive"}
{"smiles": "Cc1cccc(N(C)C(=S)Oc2ccc3ccccc3c2)c1", "outcome": "inactive"}
{"smiles": "NC(CO)(CO)CO", "outcome": "inactive"}
{"smiles": "O=C(c1ccccc1)c1ccc(O)c(O)c1O", "outcome": "inactive"}
{"smiles": "Oc1ccc(Cl)cc1Cc1cc(Cl)ccc1O", "outcome": "inactive"}
{"smiles": "O=S(=O)(O)c1ccccc1C=Cc1ccc(-c2ccc(C=Cc3ccccc3S(=O)(=O)O)cc2)cc1", "outcome": "inactive"}
{"smiles": "CCOC(=O)c1ccccc1C(=C1C=C(Br)C(=O)C(Br)=C1)c1cc(Br)c(O)c(Br)c1", "outcome": "inactive"}
{"molecular_target": "chimpanzee Androgen Receptor (AR), AR (gene 747460) (UniProt O97775)", "sequence (O97775 whole entry, looked up)": "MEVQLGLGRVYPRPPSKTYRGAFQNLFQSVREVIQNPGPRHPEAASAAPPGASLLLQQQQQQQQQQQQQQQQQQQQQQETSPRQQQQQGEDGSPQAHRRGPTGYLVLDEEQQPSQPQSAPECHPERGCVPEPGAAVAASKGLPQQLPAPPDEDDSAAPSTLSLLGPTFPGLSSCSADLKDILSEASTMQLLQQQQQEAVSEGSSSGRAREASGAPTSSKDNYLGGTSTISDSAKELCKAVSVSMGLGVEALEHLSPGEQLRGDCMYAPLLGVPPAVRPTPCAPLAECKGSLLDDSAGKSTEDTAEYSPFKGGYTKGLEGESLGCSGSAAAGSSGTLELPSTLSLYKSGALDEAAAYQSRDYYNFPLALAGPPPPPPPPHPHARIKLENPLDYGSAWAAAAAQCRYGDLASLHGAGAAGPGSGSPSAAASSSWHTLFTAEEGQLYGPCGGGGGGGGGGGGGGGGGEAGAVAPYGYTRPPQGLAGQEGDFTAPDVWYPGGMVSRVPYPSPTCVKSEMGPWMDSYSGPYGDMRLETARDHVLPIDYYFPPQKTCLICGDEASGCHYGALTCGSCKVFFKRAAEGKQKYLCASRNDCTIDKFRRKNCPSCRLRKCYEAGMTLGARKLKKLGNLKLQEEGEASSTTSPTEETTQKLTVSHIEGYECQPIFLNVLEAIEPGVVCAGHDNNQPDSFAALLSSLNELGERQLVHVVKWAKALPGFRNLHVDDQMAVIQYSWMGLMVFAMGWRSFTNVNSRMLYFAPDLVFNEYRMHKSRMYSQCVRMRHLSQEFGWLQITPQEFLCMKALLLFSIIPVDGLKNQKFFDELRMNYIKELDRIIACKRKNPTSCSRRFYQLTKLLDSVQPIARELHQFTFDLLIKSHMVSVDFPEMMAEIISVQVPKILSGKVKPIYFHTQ", "assay": "NVS_NR_cAR: NovaScreen (NVS) Nuclear Receptor Binding Assay for chimpanzee Androgen Receptor (AR) (AID 2283346);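 note: a loss of bound radioligand signal versus DMSO counts as binding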", "method_in_brief": "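Radioligand binding to chimpanzee AR expressed in Sf9/Sf21 cells, cell-free, measured 72 h after dosing by lysate-based scintillation counting. Loss of signal vs DMSO; initial duplicate screen at 25 uM, actives retested in concentration series.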"}
{"smiles": "CN(C)c1ccc(N=Nc2ccccc2C(=O)O)cc1", "outcome": "inactive"}
{"smiles": "OC1CCCCCCCCCCC1", "outcome": "inactive"}
{"smiles": "Oc1ccc(Cl)cc1Cc1cc(Cl)ccc1O", "AC50": "16.2 µM (active)"}
{"smiles": "Cc1ccc(N/N=c2\\c(=O)cc/c(=N/Nc3ccc(S(=O)(=O)O)cc3)c2=O)c(C)c1", "AC50": "25 µM (active)"}
{"molecular_target": "Estrogen receptor (Homo sapiens) (UniProt P03372)", "sequence (P03372 whole entry, looked up)": "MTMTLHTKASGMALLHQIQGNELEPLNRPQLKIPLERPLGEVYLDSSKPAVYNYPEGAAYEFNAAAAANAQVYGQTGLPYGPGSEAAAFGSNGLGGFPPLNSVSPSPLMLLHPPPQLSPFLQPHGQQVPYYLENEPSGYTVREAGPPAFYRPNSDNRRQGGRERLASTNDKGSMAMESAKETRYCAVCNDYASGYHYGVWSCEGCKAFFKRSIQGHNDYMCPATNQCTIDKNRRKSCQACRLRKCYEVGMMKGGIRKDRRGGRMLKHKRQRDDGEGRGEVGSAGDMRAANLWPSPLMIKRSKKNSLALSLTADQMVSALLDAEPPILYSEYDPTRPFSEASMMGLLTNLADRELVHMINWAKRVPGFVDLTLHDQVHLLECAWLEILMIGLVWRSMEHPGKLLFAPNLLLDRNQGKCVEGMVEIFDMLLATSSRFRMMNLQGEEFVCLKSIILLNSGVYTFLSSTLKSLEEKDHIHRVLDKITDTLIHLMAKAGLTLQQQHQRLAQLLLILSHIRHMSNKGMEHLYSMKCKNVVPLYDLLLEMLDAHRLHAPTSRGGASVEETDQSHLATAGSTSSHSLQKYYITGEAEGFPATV", "assay": "NVS_NR_hER: NovaScreen (NVS) Nuclear Receptor Binding Assay for human Estrogen Receptor (ER) (AID 2283348)", "method_in_brief": "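Radioligand competitive displacement binding to estrogen receptor from MCF7 extract, cell-free; 18 h after dosing, scintillation read-out. Primary screen in duplicate at 25 uM; actives followed up in concentration series; loss of signal vs DMSO.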"}
{"smiles": "COc1ccc(C(Cl)=C(c2ccc(OC)cc2)c2ccc(OC)cc2)cc1", "AC50": "7.49 µM (active)"}
{"smiles": "CCC(=O)Oc1ccc(/C(CC)=C(\\CC)c2ccc(OC(=O)CC)cc2)cc1", "AC50": "0.00229 µM (active)"}
{"smiles": "CCOC(=O)N1CCC(=C2c3ccc(Cl)cc3CCc3cccnc32)CC1", "AC50": "0.0259 µM (active)"}
{"smiles": "O=S1(=O)OC(c2ccc(O)cc2)(c2ccc(O)cc2)c2ccccc21", "AC50": "13.2 µM (active)"}
{"smiles": "Nc1ccc(Oc2ccc(N)c(N)c2)cc1", "outcome": "inactive"}
{"smiles": "Cc1cccc(N)n1", "outcome": "inactive"}
{"smiles": "OC1CCCC1", "outcome": "inactive"}
{"smiles": "O=C(c1ccc(O)cc1)c1ccc(O)cc1O", "AC50": "0.481 µM (active)"}
{"smiles": "CCCCCCCCCCCCCOP(=O)(O)O", "outcome": "inactive"}
{"smiles": "[Cl][Bi]([Cl])([c]1ccccc1)([c]1ccccc1)[c]1ccccc1", "outcome": "inactive"}
{"smiles": "CCC(C)OC(=O)c1ccc(O)cc1", "note": "(stereo not given)", "AC50": "0.603 µM (active)"}
{"smiles": "O=C1Nc2ccccc2C1(c1ccc(O)cc1)c1ccc(O)cc1", "outcome": "inactive"}
{"smiles": "CC(=O)[C@H]1[C@H](C#N)C[C@H]2[C@@H]3CC=C4C[C@@H](O)CC[C@]4(C)[C@H]3CC[C@@]21C", "outcome": "inactive"}
{"smiles": "O=c1cc(-c2ccccc2)oc2ccccc12", "outcome": "inactive"}
{"smiles": "[Cl][In]([Cl])[Cl]", "AC50": "25 µM (active)", "outcome": "inactive"}
{"smiles": "COc1ccc(-c2coc3cc(O)ccc3c2=O)cc1", "AC50": "7.09 µM (active)"}
{"smiles": "C=CC(=O)OCCOC(=O)C=C", "outcome": "inactive"}
{"smiles": "Cc1cccc(N(C)C(=S)Oc2ccc3ccccc3c2)c1", "outcome": "inactive"}
{"smiles": "NC(CO)(CO)CO", "outcome": "inactive"}
{"smiles": "CC(C)c1ccc2c(C(C)C)cc(C(C)C)c(S(=O)(=O)O)c2c1", "outcome": "inactive"}
{"smiles": "O=C(c1ccccc1)c1ccc(O)c(O)c1O", "outcome": "inactive"}
{"smiles": "Oc1ccc(Cl)cc1Cc1cc(Cl)ccc1O", "AC50": "25 µM (active)"}
{"smiles": "O=S(=O)(O)c1ccccc1C=Cc1ccc(-c2ccc(C=Cc3ccccc3S(=O)(=O)O)cc2)cc1", "outcome": "inactive"}
